# Screens from PubChem.
# This is a sample that favours compounds with a hit; in the whole collection about 12% have one here.
# Sfp PPTase inh = inhibitors of Bacillus subtilis Sfp phosphopantetheinyl transferase; Q9F4F7; Biochemical Sfp PPTase activity, qHTS; actives 3.5% (n = 310,000); Potency, µM, actives largely listed as inhibitors;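 note: the enzyme is Sfp with the accession as filed and its product quenches rhodamine fluorescence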
#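 Fluorescence-quenching assay with 15 nM Sfp, 5 uM rhodamine-CoA and 12.5 uM BHQ-2-labelled ybbR peptide in pH 7.6 Hepes/MgCl2 buffer. Enzyme was pre-incubated with compound for 15 min at room temperature. Rate was taken from the 30-min fluorescence change (525/598 nm).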
# JMJD2A Tudor = JMJD2A Tudor domain (human) inhibition; AlphaScreen JMJD2A-Tudor / H3K4me3 peptide binding; actives 4.4% (n = 390,000); O75164; Potency, µM (doses to about 114 µM), hits mostly inhibitors; note: nearly all actives have a fitted effect of over 50% in size
# BAZ2B inh = blocks human BAZ2B. AID 504333. Potency, µM (series often up to 114 µM), most hits filed as inhibitors. AlphaScreen BAZ2B-H3K14Ac peptide displacement. actives 4.4% (n = 360,000); note: nearly all actives have a fitted effect of over 60% in size
#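 AlphaScreen luminescence quantifies BAZ2B engagement of H3K14Ac peptide; the protein and biotinylated peptide are both at 50 nM final, buffer PBS pH 7.4 with 0.01% Tween-20, all steps at room temperature.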
# HP1b binding inh = inhibitors of HP1-beta chromodomain binding to methylated histone tails. P83916. AlphaScreen HP1-beta / biotin-H3K9me3 peptide binding. Potency, µM (titrated, usually from 114 µM), actives largely listed as inhibitors. actives 0.56% (n = 390,000); note: nearly all actives have a fitted effect of over 70% in size
# Target sequence (P83916 whole entry, looked up): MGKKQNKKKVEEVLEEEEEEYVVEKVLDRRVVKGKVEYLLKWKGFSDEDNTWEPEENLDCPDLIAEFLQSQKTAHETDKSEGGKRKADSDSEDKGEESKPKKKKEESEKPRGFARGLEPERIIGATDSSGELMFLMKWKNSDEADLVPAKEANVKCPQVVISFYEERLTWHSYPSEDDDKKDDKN
#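 Compound inhibition of the preformed complex between 50 nM HP1-beta and 50 nM biotinylated H3K9me3 peptide was read by AlphaScreen. Buffer was PBS pH 7.4 with 0.01% Tween-20. Incubations ran 30 min at room temperature, with 10 ug/mL donor/acceptor beads.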
# PLK1 PBD block = blocks phosphopeptide binding to human PLK1 polo-box domain; actives 2.8% (n = 360,000); Plk1 PBD binding of FITC phosphopeptide, fluorescence polarization; Potency, µM, actives largely listed as inhibitors; P53350; AID 720504; note: series mostly up to about 57 µM; nearly all actives have a fitted effect of over 65% in size
# G9a block = blocks human histone lysine methyltransferase G9a | actives 8.8% (n = 350,000) | Potency, µM (doses to about 102 µM), usual class: inhibitors | G9a H3K9 monomethylation, AlphaScreen, 2 h | Q96KQ7; note: nearly all actives have a fitted effect of over 75% in size
# Target sequence (Q96KQ7 913-1193 limits assumed): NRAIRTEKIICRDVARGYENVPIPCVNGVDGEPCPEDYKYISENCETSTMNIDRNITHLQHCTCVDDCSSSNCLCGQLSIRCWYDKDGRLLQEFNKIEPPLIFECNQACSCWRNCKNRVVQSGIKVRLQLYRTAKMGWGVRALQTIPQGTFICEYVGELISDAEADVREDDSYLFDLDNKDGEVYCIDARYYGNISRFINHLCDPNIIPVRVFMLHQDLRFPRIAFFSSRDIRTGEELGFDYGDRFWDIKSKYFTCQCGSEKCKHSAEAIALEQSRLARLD
#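 Enzyme 20 nM + cpd, 15 min RT; add b-H3K9 pep 500 nM / SAM 20 uM; 2 h RT; anti-H3K9me1 Ab 0.5 ug/mL + SA donor / anti-rabbit acceptor beads 20 ug/mL each, 10 min; AlphaScreen read.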
# A number is an active result; i = inactive; ? = inconclusive; nt = no result given; ! = a repeat was not active; [ ] = dose if it differs, or a comment. Calls come from the whole dose curve; as a rule, active = well fitted curve in the direction sought with a large enough effect; inconclusive = small, poorly fitted or top-dose-only effect, or another doubt; inactive = no such curve, though single readings can be large; an effect the other way counts as inactive or inconclusive.
SMILES,Sfp PPTase inh,JMJD2A Tudor,BAZ2B inh,HP1b binding inh,PLK1 PBD block,G9a block
CCOc1ncccc1C(=O)N1CCN(c2cccc(C)c2C)CC1,i,i,i,i,i,i
COc1ccccc1NC(=O)CSc1nc2c(oc3ccccc32)c(=O)n1-c1ccccc1F,nt,i,i,i,nt,i
COC(=O)c1nnc(C(=O)NCc2ccccc2)c2[nH]c3ccccc3c12,i,nt,nt,nt,nt,nt
Cc1csc(SCC(=O)c2ccc(S(=O)(=O)N3CCOCC3)cc2)n1,?,56µM,i,i,i,28µM
Cc1occc1-c1nnc(SCC(=O)c2ccc(Cl)cc2)n1C,i,70.8µM,?,i,i,i[12.7 µM]
NC(=O)c1ccc(NC(=O)CN2CCN(S(=O)(=O)c3ccc4c(c3)OCCO4)CC2)cc1,nt,i,i,i,i,i[2.33 µM]
N#Cc1ccc[n+](CC(=O)c2ccc(Cl)cc2)c1,i,i,i,i,i,79µM
CC1(N2CCOCC2)CC2(O)C(=[N+]1[O-])CCc1c2no[n+]1[O-] (centres undefined),i,?,?,i,5.97µM,?
Cn1c(=O)c2c(nc(N/N=C/c3ccco3)n2C)n(C)c1=O,18µM,i,i,i,i,nt
CCOC(=O)Cc1c(C)[nH]c(=S)[nH]c1=O,79.4µM,56.2µM,i,i,i,i
COC(=O)Oc1ccc(/C=N/NC(=O)CN(c2ccccc2Br)S(C)(=O)=O)cc1OC,i,i,i,i,i,i[0.501 µM]
CN1CCCCC1CCN1c2ccccc2Sc2ccc(S(C)=O)cc21 (centres undefined),i,i,i,i,i,5.6µM!
Fc1ccc(-c2nnsc2Sc2ccccn2)cc1,i,i,i,i,i,i
CC(=O)Nc1cccc(-c2nc3ccccc3c(=O)o2)c1,i,i,i,i,i,11.2µM
O=C(NCCN1CCc2ccccc2C1)C1CCN(S(=O)(=O)N2CCC3(CC2)OCCO3)CC1,i,i,?,i,i,i[12.7 µM]
COc1cc(C(=O)C(=O)c2cc(OC)c(O)c(OC)c2)cc(OC)c1O,i,i,i,i,i,45µM
COc1ccc(NCC(=O)N/N=C/C(C)c2ccccc2)cc1 (centres undefined),i,?,?,i,i,28.2µM
CC(C)Oc1ccc(Cc2cnc(=S)[nH]c2N)cc1,i,i,i,i,?,50µM
CC(C)Nc1nc(NC(C)C)nc(C(=O)OCCO)n1,i,50.1µM,35.5µM,i,i,?
O=[N+]([O-])c1ccc(/C=N/N2CCN(Cc3ccccc3)CC2)cc1,i,44.7µM,12.6µM,?,i,50.1µM
COc1ccc(C(=O)CN2CCN(c3ccc(Cl)cc3)CC2)cc1OC,79µM,i,i,i,i,22µM
COc1ccc(C(=O)N2CCC3(CC2)CN(Cc2ccc(C#N)cc2)C3)cc1,i,nt,nt,nt,nt,i[12.7 µM]
CCCN(C(=O)COC(=O)CSc1ccc([N+](=O)[O-])cc1)C1CCS(=O)(=O)C1 (centres undefined),nt,56µM,i,?,11µM,i[12.7 µM]
O=C(c1ccc2ncsc2c1)N1CCN(c2cccc(C(F)(F)F)c2)CC1,nt,i,i,i,i,?
COc1cccc(C(=O)Nc2nnc(-c3cccs3)s2)c1,i,i,i,i,i,10µM
SMILES,Sfp PPTase inh,JMJD2A Tudor,BAZ2B inh,HP1b binding inh,PLK1 PBD block,G9a block
COC(=O)CCCn1cc(CN2CC(N3CCCCC3)CS2(=O)=O)nn1 (centres undefined),nt,nt,nt,nt,i,nt
COc1ccc2cc(C(=O)C3CCCN(C(=O)c4cnn(C(C)C)c4)C3)ccc2c1 (centres undefined),i,17.8µM,i,i,23.8µM,i
COc1cc2c(CCNC(C)=O)c[nH]c2cc1O,nt,i,nt,i,i,20µM!
COc1ccc(C(C)=NNS(=O)(=O)c2ccc(C)cc2)cc1OC,nt,nt,nt,nt,i,nt
CC1(C)Oc2ccc3ccc(=O)oc3c2CC1=O,i,nt,nt,nt,nt,nt
COc1cc(C)c(NC(=S)Nc2cccc(Cl)c2)cc1OC,44.7µM,i,i,?,?,89.1µM
CCOC(=O)c1c(NC(=O)Cc2cccs2)sc(C)c1C,20µM,i,i,i,i,i[12.7 µM]
CCc1nnc(NC(=O)CSc2nccn2Cc2ccc(F)cc2)s1,nt,i,i,i,nt,i
CCN(CC)Cc1cc(NC2=NS(=O)(=O)c3ccccc32)ccc1OC(=O)c1ccccc1,i,i,i,i,i,79µM
CC(C)Nc1oc(-c2ccccc2)nc1-c1cccc2ccccc12,i,nt,nt,nt,nt,nt
CC1CCC2(CC1)NC(=S)N(c1ccccc1)N2 (centres undefined),56µM,i,79µM,i,i,6.3µM
COc1ccc(C(=O)Nc2nc3n(n2)C(c2ccc(Cl)cc2)C=C(c2ccccc2)N3)cc1OC (centres undefined),nt,56µM,28µM,i,nt,?
Cc1ccc2c(c1C)NC(C(=O)O)C1CC=CC21 (centres undefined),45µM,7.9µM,7.1µM,11µM,19µM,8.9µM
O=C(N/N=C/c1cc2c(cc1Br)OCO2)c1cc2ccccc2o1,i,i,i,i,i,40µM
COc1cccc(CNC(=O)c2ccc(NC(=O)CC3SC(N4CCCC4)=NC3=O)cc2)c1 (centres undefined),nt,i,i,i,i,i[12.7 µM]
C(C#CCCCCCCCCC[n+]1ccccc1)#CCCCCCCCCC[n+]1ccccc1,50µM,i,i,i,i,i
COC(=O)CCCC1=CC2=C(c3ccccc3)C(=O)C(C)(OC(=O)C3CCCC3)C(=O)C2=CN1CCCOC(C)C (centres undefined),i,nt,nt,nt,nt,nt
c1ccc(Nc2nc(N3CCCCC3)nc(N3CCCCC3)n2)cc1,i,i[11.4 µM],i,i,21µM,i
CCOC(=O)C(=O)c1csc(NC(=O)CCSc2ccc(C)cc2)n1,i,i,nt,i,i,71µM
CCOc1cc(S(=O)(=O)n2ccnc2)ccc1Br,i,i,i,i,i,?
Cc1ccc(NC(=O)Cn2cc(S(=O)(=O)N3CCCC3)c(S(=O)(=O)N3CCCC3)c2)cc1F,nt,i,i,i,nt,i
CC(=O)NNC(=S)NC(=O)c1cccc([N+](=O)[O-])c1,11µM,8.9µM,?,?,24µM,?
Cn1c(N)c(C(=O)CSc2ncn[nH]2)c(=O)n(C)c1=O,i,i,i,i,i,i
C[C@@H]1CCCCO[C@@H](CN(C)C(=O)c2ccncc2)[C@@H](C)CN([C@H](C)CO)C(=O)c2cc(NC(=O)Cc3ccccc3)ccc2O1,nt,nt,nt,nt,i,nt
CCN=C1S/C(=C\c2cc(Cl)c(OC)c(OC)c2)C(=O)N1CC,i,i,i,i,i,i
COc1ccc(OC(C)c2nc3ccccc3[nH]2)cc1 (centres undefined),nt,i,i,i,nt,i
COc1ccc(NC(=O)CSc2ccc3c4c(cccc24)C(=O)c2ccccc2-3)cc1,40µM,i,i,i,?,i
